A selection: hits, their analogues and other compounds. The true share with any hit is near 3%.
TRPM1 prom inh – reduces MITF-dependent TRPM1 promoter luciferase signal; SK-MEL-5 TRPM1 promoter luciferase, 24 h; inhibition, % at 12.5 µM; actives 0.83% (n = 330,000);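 active means mean inhibition across replicates of 60% or more, whatever share of single replicates reaches that level; inconclusive means some that reach 60%, reason not given; inactive means mean inhibition across replicates below 60%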
Peg3 promoter – reduces Peg3 promoter-driven luciferase expression in HeLa; inhibition, % at 20 µM; actives 1.7% (n = 360,000); HeLa PEG-Prom luciferase reporter, luminescence, overnight;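 active means inhibition of at least 50% at 20 µM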
PAX8 inh HTS – lowers PAX8-driven luciferase in RMG-I cells | inhibition, % at 12.6 µM | RMG-I TPO-luciferase reporter, SteadyGlo, 24 h | AID 652154 | actives 1.2% (n = 360,000);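 active means mean replicate inhibition at least 60% with every replicate also reaching 60%; inconclusive means only one of the two criteria is met; inactive means mean below 60% and not all replicates reaching 60%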;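 further: luciferase light reporting Pax8 driven TPO promoter activity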
ABHD5 PLIN5 PPI – inhibitors of human ABHD5-perilipin-5 interaction; Q00G26+Q8WTS1; Split G. princeps luciferase complementation, luminescence, 4 h; inhibition, % at 4 µM; actives 0.78% (n = 360,000); AID 602281;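 active means inhibition above the mean inhibition across every tested compound plus 3 SD, cut at about 22% in these data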
Shn3 3UTR inh – Schnurri-3 reporter inhibition in Clone20 osteoblasts | actives 0.52% (n = 360,000) | AID 588674 | inhibition, % at 12.5 µM | Clone20 osteoblast Shn3 3'UTR firefly luciferase, 24 h;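 active means mean inhibition of at least 75% with every replicate also reaching 75%; inconclusive means mean inhibition at least 75% but some replicate below; inactive means mean inhibition below 75%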
EWS-Fli block – EWS/Fli transcriptional activity inhibition; AID 651661; actives 0.67% (n = 350,000); A673 NR0B1-luciferase reporter, viability-normalised; inhibition, % at 12.6 µM;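 active means mean inhibition of at least 50% after viability correction, with every replicate also passing that limit; inconclusive means mean reaches 50% but only one of two replicates passes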;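 further: firefly luciferase signal divided by Alamar Blue viability fluorescence both relative to DMSO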
ABHD5-PLIN5 conf – confirmation of human ABHD5-PLIN5 interaction inhibitors; shares compounds with ABHD5 PLIN5 PPI; biochemical ABHD5-PLIN5 interaction, luminescence; inhibition, % at 4 µM; actives 67% (n = 2,200); AID 651612; in the data active means inhibition above about 23%
HNF4 split-luc – active in HNF4 split-luciferase counter-screen for ABHD5-PLIN5 inhibitors. shares compounds with ABHD5 PLIN5 PPI. HNF4 dimerization, luminescence, biochemical. inhibition, % at 4 µM. actives 77% (n = 2,200);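 active means mean inhibition across replicate wells exceeding the computed hit threshold, cut at about 13% in these data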;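 further: light from luciferase halves that rejoin when HNF4 fusion proteins dimerize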
Target sequence (P41235 whole entry, looked up, the tested form may be a part): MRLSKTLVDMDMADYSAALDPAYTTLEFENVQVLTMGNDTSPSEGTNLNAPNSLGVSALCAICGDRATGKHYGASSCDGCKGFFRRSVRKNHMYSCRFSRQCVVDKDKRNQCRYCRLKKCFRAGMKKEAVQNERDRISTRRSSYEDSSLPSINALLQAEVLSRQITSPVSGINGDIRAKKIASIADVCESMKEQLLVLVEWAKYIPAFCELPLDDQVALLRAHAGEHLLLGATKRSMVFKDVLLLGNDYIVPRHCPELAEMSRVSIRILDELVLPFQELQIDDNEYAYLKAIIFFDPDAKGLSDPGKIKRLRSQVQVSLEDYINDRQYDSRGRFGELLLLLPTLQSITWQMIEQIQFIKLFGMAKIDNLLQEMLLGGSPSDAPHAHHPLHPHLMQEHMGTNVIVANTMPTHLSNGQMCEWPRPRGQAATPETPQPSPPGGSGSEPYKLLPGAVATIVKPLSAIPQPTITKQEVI
Of the large screens only hits and unclear results are named; the others gave an inactive call (follow-up assays come after a bar, where shown).

O=C1C=CC2=C3c4cc(O)c(O)cc4CC3(O)COC2=C1O (stereo not given)	ABHD5 PLIN5 PPI 27.7 (no result: PAX8 inh HTS) | ABHD5-PLIN5 conf 64.2 | HNF4 split-luc 32.6
Cc1ccc2oc(/N=C(\N)NC(=O)C3CC3)nc2c1	none
CN(C(=O)COC(=O)/C=C/c1ccc(F)cc1)c1c(N)n(Cc2ccccc2)c(=O)[nH]c1=O	none
N#Cc1c([N+](=O)[O-])cc([N+](=O)[O-])cc1S(=O)(=O)Cc1ccccc1	TRPM1 prom inh 92.6, Peg3 promoter 98.4, PAX8 inh HTS 101.0, ABHD5 PLIN5 PPI 36.2, Shn3 3UTR inh 95.0, EWS-Fli block inconclusive | ABHD5-PLIN5 conf 63.8 | HNF4 split-luc 94.9
CN(C)C(=O)COc1ccc(C(=O)/C=C/c2cccnc2)cc1	ABHD5 PLIN5 PPI 27.7 | ABHD5-PLIN5 conf 51.8 | HNF4 split-luc 45.7
C[C@@H]1CN([C@@H](C)CO)C(=O)c2cccc(NS(=O)(=O)c3ccccc3)c2O[C@H]1CN(C)S(=O)(=O)c1ccc(F)cc1	none (no result: TRPM1 prom inh, Peg3 promoter, ABHD5 PLIN5 PPI, Shn3 3UTR inh)
COc1nc(=O)n(C2C=CC(=O)O2)cc1F (stereo not given)	ABHD5 PLIN5 PPI 40.9 (no result: TRPM1 prom inh) | ABHD5-PLIN5 conf 52.3 | HNF4 split-luc 34.3
O=C1C(C=Nc2ccccc2)=C(O)c2ccccc21	none (no result: EWS-Fli block)
CC1(C)Cc2c(sc3nc(SCC(=O)NCc4ccco4)n(-c4ccccc4)c(=O)c23)CS1	ABHD5 PLIN5 PPI 29.6 (no result: PAX8 inh HTS, EWS-Fli block) | ABHD5-PLIN5 conf inactive | HNF4 split-luc inactive
COc1cc(CNCCc2c[nH]c3ccccc23)ccc1OCc1ccc(F)cc1	Peg3 promoter 111.8, ABHD5 PLIN5 PPI 32.9 (no result: PAX8 inh HTS, EWS-Fli block) | ABHD5-PLIN5 conf inactive | HNF4 split-luc inactive
CCOC(=O)CC(S(=O)(=O)c1ccccc1)S(=O)(=O)c1ccccc1	Peg3 promoter 100.4, ABHD5 PLIN5 PPI 51.8 (no result: TRPM1 prom inh) | ABHD5-PLIN5 conf 38.3 | HNF4 split-luc 88.5
CCCNC(=O)C[C@@H]1CC[C@H]2[C@@H](COc3ccc(NC(=O)c4cccc(F)c4)cc3C(=O)N2C)O1	none (no result: TRPM1 prom inh, Peg3 promoter, ABHD5 PLIN5 PPI, Shn3 3UTR inh)
Cc1ccc(-n2nc3c(N4CCC(C(=O)NCCc5ccco5)CC4)nnc(C)c3c2C)cc1	PAX8 inh HTS inconclusive, ABHD5 PLIN5 PPI 30.2 | ABHD5-PLIN5 conf inactive | HNF4 split-luc inactive
CCN(Cc1ccncc1)Cc1ccc(OC)cc1OC	ABHD5 PLIN5 PPI 26.3 | ABHD5-PLIN5 conf inactive | HNF4 split-luc inactive
C[C@@H]1CCCCO[C@@H](CN(C)C(=O)Nc2cccc3ccccc23)[C@H](C)CN([C@@H](C)CO)C(=O)c2cc(NC(=O)Nc3ccc(F)cc3)ccc2O1	none (no result: TRPM1 prom inh, Peg3 promoter, ABHD5 PLIN5 PPI, Shn3 3UTR inh)
CC1=CC(=O)N(c2ccn(C)n2)C1=O	ABHD5 PLIN5 PPI 24.7 | ABHD5-PLIN5 conf 36.2 | HNF4 split-luc 38.6
CCN(CC)C(=O)[C@H]1CC(CC(=O)NCc2cccc(C(F)(F)F)c2)C(=O)N2CCc3c([nH]c4ccc(OC)cc34)[C@]12C (stereo not given in full)	none
O=C1/C(=C/c2c[nH]c3ccccc23)CCC/C1=C\c1c[nH]c2ccccc12	ABHD5 PLIN5 PPI 30.2 (no result: EWS-Fli block) | ABHD5-PLIN5 conf 28.9 | HNF4 split-luc 58.0
O=C(/C=C/c1ccc(O)cc1)c1ccccc1	none
COc1cccc(-c2ccc3c(c2)[C@@H]2[C@@H](CCN2C(=O)NC2CCCC2)[C@H](CO)N3C)c1	PAX8 inh HTS inconclusive (no result: TRPM1 prom inh, Peg3 promoter, ABHD5 PLIN5 PPI, Shn3 3UTR inh)
CSC1=NC(C)(C)C=C(/C=C/c2ccc(Cl)cc2)N1	ABHD5 PLIN5 PPI 23.9 | ABHD5-PLIN5 conf 45.5 | HNF4 split-luc 42.5
O=C(/C=C/c1cccnc1)c1ccc(O)cc1	ABHD5 PLIN5 PPI 29.1 | ABHD5-PLIN5 conf 48.8 | HNF4 split-luc 47.7
O=C(CC(=O)c1ccccc1)Nc1cccnc1Cl	ABHD5 PLIN5 PPI 27.0 (no result: EWS-Fli block) | ABHD5-PLIN5 conf inactive | HNF4 split-luc 17.9
COc1ccc(NC(=O)Nc2ccc3c(c2)CC(=O)N([C@@H](C)CO)C[C@H](C)[C@H](CN(C)Cc2ccc(Oc4ccccc4)cc2)O3)cc1	none (no result: TRPM1 prom inh, Peg3 promoter, ABHD5 PLIN5 PPI, Shn3 3UTR inh)
Cc1cc(/C=c2\sc3nc4ccccc4n3c2=O)c(C)n1-c1ccc(C(=O)O)cc1	none
COc1ccc(N2CCN(C(=O)c3cc(-c4cccs4)nc4ccccc34)CC2)cc1	none
CC(O)/C=C/c1ccc2ccccc2n1 (stereo not given)	ABHD5 PLIN5 PPI 23.5 (no result: PAX8 inh HTS, EWS-Fli block) | ABHD5-PLIN5 conf 23.4 | HNF4 split-luc 26.1
Cc1[nH]nc(-c2ccc(O)cc2O)c1Oc1ccccc1	ABHD5 PLIN5 PPI 23.7 (no result: PAX8 inh HTS) | ABHD5-PLIN5 conf inactive | HNF4 split-luc 35.8

Assay outcomes (PubChem)
